From PubChem
HT1080-NT tox = qHTS for induction of synthetic lethality in tumor cells producing 2HG: qHTS for the HT-1080-NT fibrosarcoma cell line; HT-1080-NT fibrosarcoma viability, CellTiter-Glo ATP luminescence, 48 h; AID 686970, 2013; hit rate 1.6% among 360,000; Potency, µM (doses to about 46.1 µM), without a hit: at the top dose activity, negative = less viability, actives largely listed as cytotoxic;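 also: NT is the 2HG producing partner of a matched IDH1 knockdown line; potency is read from the fitted curve at half-maximal effect; 0% = DMSO-treated cells and -100% = media-only wells without cells; nearly all actives have a fitted effect of over 55% in size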
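Luminescent CellTiter-Glo readout after 48 hours of compound exposure at 37 degrees C defined viability of HT-1080-NT cells. Activity was normalized to DMSO wells and cell-free media wells; concentration-response curves were fitted and assigned curve classes.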
HT1080 IDH1KD tx = qHTS for induction of synthetic lethality in tumor cells producing 2HG: qHTS for the HT-1080-IDH1KD cell line. HT-1080 IDH1 knockdown viability, ATP luminescence, 48 h. Potency, µM (highest dose often 46.1 µM), without a hit: at the top dose activity, negative = toxicity, actives largely listed as cytotoxic. hit rate 2% among 360,000;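 also: potency is read from the fitted curve at half-maximal effect; 0% = DMSO wells and -100% = cell-free medium wells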
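Luminescent ATP read-out (CellTiter-Glo, 10 min at room temperature) after 48 h compound exposure at 37 °C gave viability of IDH1-knockdown HT-1080 cells. Activity was normalised to DMSO and cell-free wells, then fitted as concentration-response curves.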
DT40 TDP1 CPT = qHTS for Inhibitors of human tyrosyl-DNA phosphodiesterase 1 (TDP1): qHTS in cells in presence of CPT; hit rate 12% among 420,000; Potency, µM (doses to about 46.2 µM), without a hit: top-dose activity change, negative = growth inhibition, most hits filed as inhibitors; chicken DT40 Tdp1-/-;hTDP1 cells + 20 nM CPT, ATP luminescence, 48 h; also: potency is read from the fitted curve at half-maximal effect; nearly all actives have a fitted effect of over 55% in size
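Chicken DT40 Tdp1-/- cells stably complemented with human TDP1 were seeded at 400 cells/well in medium containing 20 nM camptothecin, exposed to pin-transferred compounds, and grown at 37 °C for at least 48 hr. Viability was read as ATP luminescence.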
IL-1B inflam inh = qHTS for Inhibitors of Inflammasome Signaling: IL-1-beta AlphaLISA Primary Screen; hit rate 4.7% among 360,000; THP-1 LPS/ATP IL-1B secretion, AlphaLISA, 16 h; active compounds read low; activity change, % at 57.5 µM; in the data active = activity change below about -50%; inconclusive = mostly about -30% to -49%
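THP-1 cells pretreated 1 hr with compounds (up to 57.5 uM final), then stimulated with LPS (250 ng/mL final) plus ATP (1.25 mM final); secreted IL-1B measured by AlphaLISA after 16 hr, decreased signal indicating inhibition.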
DT40 TDP1 no CPT = qHTS for Inhibitors of human tyrosyl-DNA phosphodiesterase 1 (TDP1): qHTS in cells in absence of CPT; hit rate 15% among 420,000; Potency, µM (titrated, usually from 46.2 µM), without a hit: at the top dose activity change, negative = growth inhibition, usual class: inhibitors; DT40 Tdp1-/- hTDP1 cells, no CPT, ATP luminescence, 48 h; AID 686978, 2013; also: potency is read from the fitted curve at half-maximal effect; nearly all actives have a fitted effect of over 55% in size
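Chicken DT40 Tdp1-/- cells complemented with human TDP1, screened without camptothecin (DMSO vehicle only), 400 cells/well. Compounds pin-transferred, cells incubated at 37 °C for at least 48 hr. Growth read as ATP-dependent luminescence (CellTiter-Glo, 30 min at RT).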
ELG1 DNA repair = qHTS screen for small molecules that inhibit ELG1-dependent DNA repair in human embryonic kidney (HEK293T) cells expressing luciferase-tagged ELG1; hit rate 2.3% among 330,000; HEK293T ELG1-luciferase reporter, luminescence, 16 h; DNA damage induced by 5-fluorouridine; Potency, µM (top dose mostly 46.1 µM), without a hit: at the highest dose activity change, negative = inhibition, most hits filed as inhibitors; also: potency is read from the fitted curve at half-maximal effect; nearly all actives have a fitted effect of over 55% in size
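HEK293T cells expressing luciferase-tagged ELG1 (2,000/well) received 5-Fluorouridine plus compound or DMSO for 16 hr at 37 °C. Luciferase was read by ONE-Glo luminescence after 30 min at room temperature.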
* hit, by the source's call; i = inactive; ? = inconclusive; · = no result given; [ ] = dose if it differs, or a comment. Hits are enriched below; roughly 19% of the tested compounds scored in any of these assays. Unless noted, calls follow the shape of the dose curve; as a rule, active = well fitted curve in the direction sought with a large enough effect; inconclusive = small, poorly fitted or top-dose-only effect, or another doubt; inactive = no such curve, though single readings can be large; an effect the other way counts as inactive or inconclusive. Unless noted, % is scaled to controls: 0 for no effect and ±100 for the full control effect.

SMILES | HT1080-NT tox | HT1080 IDH1KD tx | DT40 TDP1 CPT | IL-1B inflam inh | DT40 TDP1 no CPT | ELG1 DNA repair
O=[N+]([O-])c1cccc(/C=N/n2cnnc2)c1O | 5% | 13% | 4% | 22 | -15% | 5%
COc1ccc(S(=O)(=O)N(C)[C@H]2C[C@H]3c4cc(Oc5ccccc5C)ccc4CCN3C(=O)[C@H]2[C@H](C)O)cc1 | -22% | ? | 9.2µM* | ? | 6.5µM* | ·
COc1ccc(/C=c2/sc3nc(-c4ccccc4)c(-c4ccccc4)n3c2=O)cc1 | 16% | 13% | ? | -2 | ? | -2%
CCCCNC(=O)c1nc(C2CCN(S(=O)(=O)c3ccccc3C(F)(F)F)CC2)oc1-c1cccc(C(F)(F)F)c1 | ? | 25% | 2% | 7 | -1% | ·
O=C(CCc1c[nH]c2ccccc12)N1CCC(n2c(C3CCCO3)nc3cc(C(F)(F)F)ccc32)CC1 (stereo unspecified) | · | · | 10%[9.04 µM] | · | -13% | ·
COc1ccc(-c2cc3ccc(O)cc3oc2=O)cc1OC | ? | ? | 4% | 7 | 3% | ?
O=C(NC(=S)NNC(=O)c1ccccc1O)c1cccs1 | ? | -21% | 23µM* | 20 | 26µM* | -17%
O=C(c1ccc(S(=O)(=O)Nc2ccc(F)cc2)cc1)N1CCN(c2ccccn2)CC1 | -8% | -23% | ? | -54* | 18µM* | 16µM*
O=C(c1ccccc1Oc1ccccc1)N1CCN(c2ccccc2F)CC1 | -24% | -25% | 18µM* | -12 | 16µM* | -21%
CCCCCCCCn1c(=O)c(C(=O)OC)c(N)c2ccccc21 | 21µM* | 16µM* | 1.3µM* | -95* | 3.3µM* | ?
CCOC(=O)c1[nH]c(C)c(/C(O)=C2\C(=O)C(=O)N(CCN3CCOCC3)C2c2ccco2)c1C (stereo unspecified) | 12% | -4% | 9% | -5 | 27% | 6%
COc1cccc(Cn2c(=O)c(C)nc3cnc(OCc4ccccc4)nc32)c1 | · | · | -23% | · | 18µM* | ·
COc1cc(OC)c2c(-c3ccccc3)cc(=O)oc2c1C(CC(=O)N1CCN(c2ccccc2)CC1)c1ccc(N(C)C)cc1 (stereo unspecified) | 0% | 1% | ? | -11 | ? | ?
CC(C)(C)OC(=O)NCc1ccc(CNC(=O)c2[nH]cnc2C(=O)N[C@@H](Cc2ccccc2)C(=O)OC(C)(C)C)cc1 | -12% | -1% | 18µM* | ? | 21µM* | ?
CCOC(=O)C1=CC[C@@H](c2ccccc2)N(S(=O)(=O)c2ccc(C)cc2)[C@H]1/C=C/c1ccccc1 | 7% | 2% | 13µM* | 0 | 9.2µM* | ·
CC1CCN(C(=O)c2cnn(-c3cccc(Cl)c3)c2C2CCN(C(=O)OC(C)(C)C)CC2)CC1 | · | · | 21µM* | · | ? | ·
Cc1cccc(N(C)c2ncnc3onc(-c4ccc(F)cc4)c23)c1C | ? | ? | ? | 40 | 16µM* | -29%
CC(=O)N(C)C[C@H]1Oc2ncc(Br)cc2C(=O)N([C@H](C)CO)C[C@@H]1C | -14% | 0% | 6% | 17 | -1% | ·
O=C(NCc1cccnc1)c1cc(C(=O)NCc2cccnc2)cc([N+](=O)[O-])c1 | 8% | -2% | -3% | -19 | 5% | ·
Cc1ccccc1C(=O)Nc1cccc(NC(=O)c2ccc(C(C)(C)C)cc2)c1 | · | · | 8.2µM* | · | 5.8µM* | ·
CC(OC(=O)c1c2c(nc3ccccc13)/C(=C\c1ccc3c(c1)OCO3)CCC2)C(=O)Nc1ccc(S(N)(=O)=O)cc1 (stereo unspecified) | -9% | ? | ? | ? | 18µM* | ?
CCCCOc1ccc(C(=O)N2CCCCCC2)cc1 | -1% | -10% | -12% | 17 | -23% | ?
COc1ccc([C@H]2CN(c3ccc(OC)cc3)C(=O)[C@@H]2CC(=O)Nc2ccc(Br)cc2)cc1 | -5% | -26% | ? | -23 | ? | ·
COc1cc(NC(=O)c2ccc(=O)[nH]n2)cc(OC)c1OC | 10% | 7% | 17% | 13 | -2% | ?
C[C@@H]1ON(C)[C@H]2C[C@H]3c4[nH]c5ccccc5c4CCN3C(=O)[C@@H]12 | 6% | 2% | 0% | 31 | -16% | ·
SMILES | HT1080-NT tox | HT1080 IDH1KD tx | DT40 TDP1 CPT | IL-1B inflam inh | DT40 TDP1 no CPT | ELG1 DNA repair
COc1ccc(CN(CC2CCCO2)C(=O)c2cc3sccc3n2C)c(OC)c1 (stereo unspecified) | -26% | -25% | -9% | -104* | ? | ?
Cc1onc(-c2c(F)cccc2Cl)c1C(=O)NC1CCCCCC1 | 18% | -11% | ? | 1 | 29µM* | 13%
CN1CCC(NCCC(c2ccc(F)cc2)c2ccc(Cl)cc2)CC1 (stereo unspecified) | 4.1µM* | 5.2µM* | 5.8µM* | -103* | 5.8µM* | ?
COc1ccc(OC)c(NC(=S)NCCSc2ccc(C)cc2)c1 | 5% | 0% | ? | -10 | 16µM* | 3%
O=C(c1cc2nc(-c3ccco3)cc(C(F)(F)F)n2n1)N1CCN(c2ccc(F)cc2)CC1 | ? | ? | ? | -76* | ? | ?
COc1ccc(/C=C/CN2CCC(n3nccc3NC(=O)C3CCCC3)CC2)cc1 | -19% | -7% | -13% | ? | -26% | 11%
COc1ccc(/C=C/C(=O)c2cc(C(=O)/C=C/c3ccc(OC)cc3)c(O)cc2O)cc1 | 16% | 4% | ? | · | 11µM* | ·
CC(C)CC1c2[nH]c3ccccc3c2CCN1C(=O)CCC(=O)N(C)C (stereo unspecified) | -16% | 2% | -2% | 9 | ? | -3%
Cc1ccc(C(C)C)c(OCc2ccc(C(=O)N/N=C/c3ccc(O)cc3O)cc2)c1 | 6.5µM* | 2.9µM* | ? | 51 | 18µM* | ?
CCOc1ccc(NC(=NCc2ccc3c(c2)OCO3)SC2CC(=O)N(c3ccc(OCC)cc3)C2=O)cc1 (stereo unspecified) | ? | ? | ? | 46 | -28% | ?
C[C@@H](c1ccccc1)N1C[C@H](COCc2ccccc2)Oc2cc(N3CCC[C@@H]3CO)ccc2S1(=O)=O | ? | ? | ? | -12 | ? | ·
CCOC(=O)c1ccc(NC(=O)C(Cc2ccccc2)NS(=O)(=O)c2ccc(Br)s2)cc1 (stereo unspecified) | · | · | 2% | · | 2% | ·
C/C(=C\c1ccc2c(c1)OCO2)C(=O)c1c(C)cc(C)[nH]c1=O | 0% | -6% | -21% | -23 | ? | 4%
O=C(/C=C/c1nc2ccccc2s1)N1CCCCCC1 | 13% | 5% | -1% | -21 | ? | ?
